# About 7,900 targets were measured; listed, in parts, are those with a hit and a random draw of the rest. About 0.6% of all pairs of compound and target were hits. Values without a mark were called inactive.
# Legend:
# Test in all cases: log2 fold change, soluble protein after heating vs DMSO (PISA); higher = thermal stabilisation; K562 cells, 10 uM, 30 min; active = over 0.2 and 3.5 SD of the protein, either way, in both replicates (recomputed)
# erlotinib = compound: C#Cc1cccc(Nc2ncnc3cc(OCCOC)c(OCCOC)cc23)c1 [erlotinib]
# In short: (§1)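 For each measurement, 10 μM compound was applied for 30 min to K562 cells at 2×10^6 cells/mL. Aliquots were heated for 3 min across 48°C-58°C, pooled, and extracted in PBS with 0.5% NP-40 at 4°C; the supernatant after 21,000xg for 90 min was soluble protein. This was quantified by TMTpro 16plex LC-MS/MS with channel sums equalised, and thermal stability was reported relative to control samples from duplicates, on a log2 fold-change scale.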
# [1] = compound: C/C(=N\NC(=O)C1=CC(=CC=C1)S(=O)(=O)N2CCOCC2)/C3=C(C=CC(=C3)Cl)O
# In short: as §1
# [2] = compound: C1=CC(=C(C=C1Cl)C2=NC3=NC=CN=C3C(=N2)NC4=CC=NC=C4)F
# In short: as §1
# [3] = compound: C1=CC(=CC=C1C2=NC3=C(N2)C=C(C=C3)C(=O)N)OC4=CC=C(C=C4)Cl
# In short: as §1
# [4] = compound: C1=CC2=C(C=CC(=C2)/C=C\3/C(=O)NC(=NCC4=CC=CS4)S3)N=C1
# In short: as §1
# [5] = compound: C1=CC2=NC=CN=C2C=C1/C=C/3\C(=O)NC(=O)S3
# In short: as §1
# [6] = compound: C1=CC=C(C=C1)C2=NC(=C(N2)C3=CC=NC=C3)C4=CC(=C(C=C4)Cl)O
# In short: as §1
# [7] = compound: C1=CC=C2C(=C1)C3=NNC4=CC=CC(=C43)C2=O
# In short: as §1
# [8] = compound: C1CCN(C1)C(=O)NC2=CC=CC(=C2)NC3=NC=C(C(=N3)NCCC4=CN=CN4)Br
# In short: as §1
# [9] = compound: C1CN(CCC1(CC2=CC=C(C=C2)Cl)N)C3=NC=NC4=C3C=CN4
# In short: as §1
# Sequence of UniProt Q13889 (Q13889 whole entry, looked up): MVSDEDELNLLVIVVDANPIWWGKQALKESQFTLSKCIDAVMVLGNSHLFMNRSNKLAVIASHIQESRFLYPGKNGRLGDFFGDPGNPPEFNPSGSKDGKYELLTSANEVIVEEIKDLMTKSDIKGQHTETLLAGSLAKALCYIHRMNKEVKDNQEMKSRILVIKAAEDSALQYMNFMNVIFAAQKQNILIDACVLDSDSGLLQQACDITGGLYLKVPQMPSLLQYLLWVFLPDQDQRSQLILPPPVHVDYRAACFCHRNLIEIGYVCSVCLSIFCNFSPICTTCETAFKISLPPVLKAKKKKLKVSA
# Sequence of UniProt P52657 (P52657 whole entry, looked up): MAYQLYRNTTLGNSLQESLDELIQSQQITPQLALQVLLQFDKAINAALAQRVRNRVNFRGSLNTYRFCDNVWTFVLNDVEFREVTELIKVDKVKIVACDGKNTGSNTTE
# Sequence of UniProt P01112 (P01112 whole entry, looked up): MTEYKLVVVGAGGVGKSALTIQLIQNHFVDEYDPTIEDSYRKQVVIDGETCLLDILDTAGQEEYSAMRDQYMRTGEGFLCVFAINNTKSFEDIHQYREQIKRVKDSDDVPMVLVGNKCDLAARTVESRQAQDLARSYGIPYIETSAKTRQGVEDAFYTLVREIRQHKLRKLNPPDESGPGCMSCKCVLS
# Sequence of UniProt P46976 (P46976 whole entry, looked up): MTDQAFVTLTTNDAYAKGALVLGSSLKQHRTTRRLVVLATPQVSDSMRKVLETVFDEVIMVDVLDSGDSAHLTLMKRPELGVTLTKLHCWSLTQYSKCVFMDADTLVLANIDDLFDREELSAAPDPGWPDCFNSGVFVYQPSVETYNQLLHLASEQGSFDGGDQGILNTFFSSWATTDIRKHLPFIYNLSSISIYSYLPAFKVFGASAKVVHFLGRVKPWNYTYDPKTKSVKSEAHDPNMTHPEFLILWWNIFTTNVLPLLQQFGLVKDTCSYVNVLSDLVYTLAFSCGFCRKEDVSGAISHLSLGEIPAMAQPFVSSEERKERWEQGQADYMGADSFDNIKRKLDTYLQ
# Sequence of UniProt O15117 (O15117 whole entry, looked up): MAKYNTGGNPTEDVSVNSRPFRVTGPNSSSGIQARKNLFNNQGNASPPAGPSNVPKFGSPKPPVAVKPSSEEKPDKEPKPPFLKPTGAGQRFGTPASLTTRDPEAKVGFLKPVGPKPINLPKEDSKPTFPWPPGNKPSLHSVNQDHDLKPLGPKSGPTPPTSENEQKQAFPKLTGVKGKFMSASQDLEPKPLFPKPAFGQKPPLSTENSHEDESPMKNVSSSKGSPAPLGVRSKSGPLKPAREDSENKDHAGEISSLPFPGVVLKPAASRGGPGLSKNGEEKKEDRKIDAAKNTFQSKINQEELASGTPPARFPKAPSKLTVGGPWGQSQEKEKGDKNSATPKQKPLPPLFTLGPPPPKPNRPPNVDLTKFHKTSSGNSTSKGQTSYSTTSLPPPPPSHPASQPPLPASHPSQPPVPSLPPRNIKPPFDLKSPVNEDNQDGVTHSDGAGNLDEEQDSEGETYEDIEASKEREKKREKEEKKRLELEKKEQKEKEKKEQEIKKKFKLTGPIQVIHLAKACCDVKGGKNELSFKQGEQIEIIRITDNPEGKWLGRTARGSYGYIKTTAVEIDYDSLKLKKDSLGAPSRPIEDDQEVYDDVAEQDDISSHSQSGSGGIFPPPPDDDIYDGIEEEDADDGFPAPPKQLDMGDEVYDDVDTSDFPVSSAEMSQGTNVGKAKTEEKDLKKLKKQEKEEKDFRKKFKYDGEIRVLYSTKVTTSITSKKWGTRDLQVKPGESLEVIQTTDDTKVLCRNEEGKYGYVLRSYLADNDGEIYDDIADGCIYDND
# Sequence of UniProt Q5SSJ5 (Q5SSJ5 whole entry, looked up): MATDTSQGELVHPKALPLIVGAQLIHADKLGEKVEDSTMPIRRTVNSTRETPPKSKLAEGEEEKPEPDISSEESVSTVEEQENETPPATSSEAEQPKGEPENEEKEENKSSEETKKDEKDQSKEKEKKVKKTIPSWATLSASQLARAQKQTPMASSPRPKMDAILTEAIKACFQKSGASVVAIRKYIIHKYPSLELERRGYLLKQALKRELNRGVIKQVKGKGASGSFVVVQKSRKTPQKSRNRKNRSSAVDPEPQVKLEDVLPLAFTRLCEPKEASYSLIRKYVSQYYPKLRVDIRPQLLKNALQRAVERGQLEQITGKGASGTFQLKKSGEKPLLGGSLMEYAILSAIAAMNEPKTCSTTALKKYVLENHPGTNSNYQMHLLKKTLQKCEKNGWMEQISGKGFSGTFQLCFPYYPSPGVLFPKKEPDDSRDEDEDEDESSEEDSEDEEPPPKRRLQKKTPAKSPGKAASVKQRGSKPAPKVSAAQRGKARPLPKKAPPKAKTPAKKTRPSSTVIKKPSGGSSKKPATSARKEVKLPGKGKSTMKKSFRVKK
# Sequence of UniProt P07910 (P07910 whole entry, looked up): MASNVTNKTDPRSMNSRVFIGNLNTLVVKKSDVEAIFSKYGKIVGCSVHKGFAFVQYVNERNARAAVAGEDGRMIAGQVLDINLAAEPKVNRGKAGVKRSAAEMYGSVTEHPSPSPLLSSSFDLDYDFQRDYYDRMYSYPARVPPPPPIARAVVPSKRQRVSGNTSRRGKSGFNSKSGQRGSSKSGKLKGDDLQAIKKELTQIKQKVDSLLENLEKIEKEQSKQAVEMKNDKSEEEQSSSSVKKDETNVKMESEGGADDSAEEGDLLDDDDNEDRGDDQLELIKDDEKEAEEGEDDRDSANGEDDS
# Sequence of UniProt O60725 (O60725 whole entry, looked up): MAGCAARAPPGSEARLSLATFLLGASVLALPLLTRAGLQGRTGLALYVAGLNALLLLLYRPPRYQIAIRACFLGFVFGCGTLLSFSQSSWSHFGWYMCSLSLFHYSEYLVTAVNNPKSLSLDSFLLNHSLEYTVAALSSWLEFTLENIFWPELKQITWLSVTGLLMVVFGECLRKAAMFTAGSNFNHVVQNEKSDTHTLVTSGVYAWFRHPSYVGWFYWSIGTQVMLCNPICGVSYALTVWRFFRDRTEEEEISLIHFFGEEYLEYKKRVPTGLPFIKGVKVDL
# Sequence of UniProt O15228 (O15228 whole entry, looked up): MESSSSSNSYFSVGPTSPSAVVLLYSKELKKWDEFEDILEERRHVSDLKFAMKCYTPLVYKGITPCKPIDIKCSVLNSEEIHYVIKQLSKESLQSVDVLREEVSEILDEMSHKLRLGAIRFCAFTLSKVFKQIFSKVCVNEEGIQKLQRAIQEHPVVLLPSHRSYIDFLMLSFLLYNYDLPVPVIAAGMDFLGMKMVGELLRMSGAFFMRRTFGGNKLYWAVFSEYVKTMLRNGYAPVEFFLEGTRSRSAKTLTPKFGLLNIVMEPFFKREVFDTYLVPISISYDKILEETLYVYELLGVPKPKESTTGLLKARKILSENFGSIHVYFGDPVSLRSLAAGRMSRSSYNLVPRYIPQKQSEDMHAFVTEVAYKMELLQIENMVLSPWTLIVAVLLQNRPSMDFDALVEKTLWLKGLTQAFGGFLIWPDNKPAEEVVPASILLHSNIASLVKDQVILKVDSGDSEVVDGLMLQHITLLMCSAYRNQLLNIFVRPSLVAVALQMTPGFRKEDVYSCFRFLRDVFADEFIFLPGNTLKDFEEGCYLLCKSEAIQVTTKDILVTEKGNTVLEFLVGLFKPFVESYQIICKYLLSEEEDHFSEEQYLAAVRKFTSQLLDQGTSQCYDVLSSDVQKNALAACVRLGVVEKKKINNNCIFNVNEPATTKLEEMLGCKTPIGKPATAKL
# Sequence of UniProt P52789 (P52789 whole entry, looked up): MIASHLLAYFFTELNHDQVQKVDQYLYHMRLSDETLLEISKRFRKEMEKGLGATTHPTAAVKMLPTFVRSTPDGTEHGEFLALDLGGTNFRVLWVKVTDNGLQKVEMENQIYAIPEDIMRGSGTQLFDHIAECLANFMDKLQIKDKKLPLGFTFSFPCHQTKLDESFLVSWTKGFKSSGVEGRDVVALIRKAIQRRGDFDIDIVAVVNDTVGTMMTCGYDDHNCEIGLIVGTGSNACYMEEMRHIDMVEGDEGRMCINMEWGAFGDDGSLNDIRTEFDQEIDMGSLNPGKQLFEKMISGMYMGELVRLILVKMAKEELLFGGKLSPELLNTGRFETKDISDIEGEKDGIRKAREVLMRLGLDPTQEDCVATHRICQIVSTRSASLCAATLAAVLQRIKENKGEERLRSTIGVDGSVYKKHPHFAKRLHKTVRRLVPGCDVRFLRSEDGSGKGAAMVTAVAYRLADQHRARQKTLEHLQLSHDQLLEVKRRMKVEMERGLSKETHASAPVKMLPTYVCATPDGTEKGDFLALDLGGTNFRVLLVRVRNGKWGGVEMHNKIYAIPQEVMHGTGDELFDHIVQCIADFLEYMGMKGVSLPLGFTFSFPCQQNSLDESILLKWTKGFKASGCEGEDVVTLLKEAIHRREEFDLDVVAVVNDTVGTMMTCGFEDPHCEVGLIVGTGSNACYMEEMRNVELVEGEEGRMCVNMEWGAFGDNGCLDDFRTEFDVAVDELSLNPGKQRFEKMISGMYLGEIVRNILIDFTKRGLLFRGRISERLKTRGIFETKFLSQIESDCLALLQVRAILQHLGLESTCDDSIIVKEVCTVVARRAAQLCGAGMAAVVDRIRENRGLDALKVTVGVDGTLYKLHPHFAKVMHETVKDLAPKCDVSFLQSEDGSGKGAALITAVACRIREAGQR
# Sequence of UniProt P39748 (P39748 whole entry, looked up): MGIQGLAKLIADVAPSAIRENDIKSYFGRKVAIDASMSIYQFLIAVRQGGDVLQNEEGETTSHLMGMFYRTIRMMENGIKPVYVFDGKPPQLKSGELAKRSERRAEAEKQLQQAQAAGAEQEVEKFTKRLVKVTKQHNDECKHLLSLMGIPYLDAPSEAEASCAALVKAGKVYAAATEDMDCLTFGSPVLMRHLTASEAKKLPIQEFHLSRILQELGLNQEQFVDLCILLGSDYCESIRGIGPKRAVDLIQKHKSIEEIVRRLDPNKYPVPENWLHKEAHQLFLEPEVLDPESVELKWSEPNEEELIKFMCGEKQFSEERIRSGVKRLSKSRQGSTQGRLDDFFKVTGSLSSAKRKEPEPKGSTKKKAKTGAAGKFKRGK
# Sequence of UniProt P63218 (P63218 whole entry, looked up): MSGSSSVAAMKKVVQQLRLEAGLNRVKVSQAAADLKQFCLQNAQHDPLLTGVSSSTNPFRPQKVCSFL
Target,log2 fold change (erlotinib),log2 fold change [1],log2 fold change [2],log2 fold change [3],log2 fold change [4],log2 fold change [5],log2 fold change [6],log2 fold change [7],log2 fold change [8],log2 fold change [9]
GTF2A2 (UniProt P52657),-0.057,0.048,0.089,-0.005,0.132,0.038,-0.002,-0.02,0.008,0.07
GBF1 (UniProt Q92538),-0.012,0.077,-0.049,-0.022,0.075,0.028,-0.036,0.033,-0.026,-0.052
HIC2 (UniProt Q96JB3),0.128,0,-0.17,0.028,-0.159,-0.08,0.012,-0.266,-0.023,-0.09
FKBP7 (UniProt Q9Y680),-0.027,-0.027,0.005,0.037,0,0.081,-0.037,-0.042,0.039,0.048
HHEX (UniProt Q03014),-0.043,-0.206,0.069,0.044,0.008,-0.022,-0.044,0.037,-0.004,0.022
HK2 (UniProt P52789),-0.068,0.037,0.051,0,0.028,-0.015,0.005,-0.017,0.009,0.023
HP1BP3 (UniProt Q5SSJ5),0.071,-0.035,-0.04,0.028,0.069,0.064,-0.013,-0.044,0.027,-0.155
FYB1 isoform 3 (UniProt O15117),0.019,0.032,-0.02,-0.01,0.057,0.006,0.014,-0.08,-0.041,0
HRAS (UniProt P01112),0.029,0.034,0.069,0.146,-0.356,-0.244,0.138,-0.168,-0.08,0.048
GALNT4 (UniProt Q8N4A0),0.077,0.062,0.075,0.026,0.086,0.044,-0.012,0.008,0.006,0.005
HDDC2 (UniProt Q7Z4H3),-0.014,0.059,0.039,0.018,-0.072,0.034,0.292 (active),0.024,-0.039,0.076
FEN1 (UniProt P39748),0.126,0.098,0.091,0.026,0.172,0.003,0.118,0.026,0.007,-0.068
HNRNPK isoform 2 (UniProt P61978),0.042,0.019,-0.003,0,0.058,-0.008,-0.013,-0.024,0.011,0.02
HPCAL1 (UniProt P37235),0.011,0.048,0.029,0,0,0.057,-0.063,0.002,0.013,-0.034
IFI30 (UniProt P13284),0.061,0.018,-0.084,0.012,-0.089,0.026,0.067,0.009,-0.004,0.026
GYG1 (UniProt P46976),-0.064,0.016,-0.23,0.005,0.089,-0.039,-0.109,0.083,-0.075,-0.027
HIP1 (UniProt O00291),0.018,0.033,0.046,-0.004,0.018,-0.056,0.011,-0.166,-0.209,0.09
HNRNPC isoform 2 (UniProt P07910),0.093,-0.349,-0.682,0.204,0.025,0.188,-0.172,-0.164,0.087,-0.385
GLS isoform 3 (UniProt O94925),0.09,0.156,-0.041,-0.094,0.027,0.004,0,-0.082,-0.11,-0.12
FARS2 (UniProt O95363),0,0.081,-0.046,0.061,-0.03,-0.018,0.014,0.065,0.084,-0.057
GNPAT (UniProt O15228),0.067,0.112,0.075,-0.001,0.073,0.03,0.057,0.019,-0.003,0.058
GNG5 (UniProt P63218),-0.07,0.01,0.436 (active),0.089,0.031,-0.001,0.072,0.038,-0.037,-0.044
ICMT (UniProt O60725),0.059,-0.081,0.015,-0.001,0.214,-0.064,0.122,-0.038,-0.206,-0.032
GTF2E1 (UniProt P29083),0.067,0.145,0.046,-0.002,0.094,0.007,0.025,0.039,-0.076,0.017
HIST2H2BF isoform 2 (UniProt Q5QNW6),0.013,-0.161,-0.433,0.046,0.048,0.223,-0.057,-0.083,0.191,-0.373
FIS1 (UniProt Q9Y3D6),0.013,0.066,0.015,0.01,-0.034,0.024,-0.025,0.02,-0.06,0.09
HEXB (UniProt P07686),-0.004,0.002,0.01,0.003,-0.002,0.017,0.017,-0.01,0.008,0.026
GSTM4 (UniProt Q03013),0.084,-0.029,0.217,-0.002,-0.038,0.268,-0.031,-0.128,0.018,0.062
FANCD2 isoform 1 (UniProt Q9BXW9),0.077,0.075,-0.003,0.012,0.145,0.02,0,-0.012,-0.008,0.02
GTF2H3 (UniProt Q13889),-0.002,0.041,-0.115,0.051,0.027,-0.017,0.014,0.012,-0.004,0.044

# Reference: the supplement of paper PMC10849652
